From PubChem BioAssay
Values without a mark were called inactive.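 The calls were made as follows, unless noted: active = inhibition of the reporter signal at or above 50%; inactive = inhibition below 50%.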

assay: blockers of RIG-like receptor reporter activation – cell-based, Sendai virus stimulus, luciferase, 10K MLSCN set, TLR/RLR signaling modifier project, primary screen (AID 602276;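 active = inhibition at or above 50% at 10 µM; inactive = inhibition below 50%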;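 also: firefly luciferase from ISG56 promoter only with Renilla not read in this screen; 0% = Sendai virus plus DMSO and 100% = medium plus DMSO without virus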); conditions: HEK293 RL24 IRF3 luciferase reporter, at 10 µM, active compounds read high

Row | Compound | inhibition
1 | O=C(Nc1ccc(-c2nc3ncccc3o2)cc1)c1ccc(Br)o1 | -28.6%
2 | COc1ccc(S(=O)(=O)Nc2ccc(Cl)cn2)c(C)c1C | 11.2%
3 | COc1cccc(NC(=O)N2CCCC2C(=O)Nc2ccc3c(c2)OCO3)c1 (stereo not drawn) | 13.7%
4 | O=C(CSc1nc2ccccc2c(=O)n1Cc1ccco1)NCc1ccccc1 | 19.4%
5 | O=C(NC1CCCC1)C(NS(=O)(=O)c1cccc2nsnc12)c1ccccc1 (stereo not drawn) | 17.9%
6 | CCOC(=O)c1sc(NC(=O)CSc2ncn(-c3ccccc3)n2)nc1C | 13.7%
7 | COC(=O)Nc1ccc(S(=O)(=O)N2CCCCCC2)cc1 | 17.1%
8 | Cc1cc(C)n2nc(SCC(=O)N(C)Cc3ccccc3)nc2n1 | -13.5%
9 | O=C(CSc1nnc(Cc2ccccc2)n1-c1cccc(Cl)c1)N1CCOCC1 | -1.07%

assay: TLR3 IRF3 reporter activation blockers – cell-based, poly I:C stimulus, luciferase, 10K MLSCN set, primary screen (AID 602277); conditions: HEK293-TLR3 RL24 IRF3 luciferase reporter, at 10 µM, active compounds read high

Row | Compound | inhibition
10 | COc1ccc(OC)c(NC(=O)CSc2nnc(-c3ccco3)n2-c2ccccc2)c1 | 12.9%
11 | C#CCSc1nc(-c2cccs2)ccc1C#N | 5.18%
12 | O=C1c2oc3ccccc3c(=O)c2C(c2cccnc2)N1Cc1ccco1 (stereo not drawn) | 8.46%
13 | Cc1ccc(C(=O)Nc2c(C(=O)N3CCOCC3)cnn2-c2ccccc2)cc1 | 15.4%
14 | C#CCOC(=O)C1C2C=CC(C2)C1C(=O)O (stereo not drawn) | 0.62%
15 | O=C(NC1CCCCCCC1)C1CCN(c2nc3ccccc3o2)CC1 | -11.1%
16 | COC(=O)c1[nH]c2ccc(C)cc2c1NC(=O)CN1CCC(C)CC1 | 2.95%
17 | Cc1cc(C)nc(SCc2nnc(SCC(=O)Nc3ncc(C)s3)n2Cc2ccco2)n1 | 11.7%
18 | O=C(c1ccc(S(=O)(=O)N2CCC(c3nc4ccccc4s3)CC2)cc1)N1CCOCC1 | 3.6%
19 | CCCCCc1nnc(NC(=O)Cc2cccs2)s1 | 1.2%
20 | COc1ccc(N=C2C(=O)Nc3ccccc32)cc1 | 28.1%
21 | O=C(O)CCc1ccc(-c2ccc(F)cc2)n1CCC(=O)O | 19.9%
22 | COC(=O)c1ccccc1NC(=O)c1cnc2sccn2c1=O | -1.07%
23 | COc1ccc(Cl)c(NC(=O)NCCN2CCN(c3ccccc3)CC2)c1 | 23.5%
24 | COc1cccc(NC(=O)N(CCCN2CCOCC2)C(C)c2cc3cccc(OC)c3o2)c1 (stereo not drawn) | 34.8%
25 | CC(C)(C)NC(=O)CN(Cc1cccs1)C(=O)c1csnn1 | 16.1%
26 | O=C(CSc1nnc(-c2ccccn2)n1Cc1ccccc1)N1CCCC1 | 2.57%

Row | Compound | inhibition
27 | Cc1[nH]nc(-c2ccc(O)c(C)c2O)c1-c1cnn(-c2ccccc2)c1 | 5.23%
28 | O=C(CN1CCSCC1)N1CCc2[nH]c3ccc(Br)cc3c2C1 | 7.8%
29 | COc1ccccc1C1N(c2ccc(F)cc2)C(=O)C2CCCN21 (stereo not drawn) | 14.8%
30 | Cc1cc(N2C(=O)CC(N3CCN(c4ccc(C(=O)c5cccs5)cc4)CC3)C2=O)no1 (stereo not drawn) | -9.36%
31 | CC(C)(C)NC(=O)C(Cc1ccccc1)NS(=O)(=O)c1cccc2nsnc12 (stereo not drawn) | 8.45%
32 | COc1ccc(N2C(=O)c3cccc4cccc(c34)C2=O)nn1 | 20.4%
33 | O=C(CSc1ccccc1C(=O)NCCCN1CCCC1=O)NCc1ccco1 | 12.7%
34 | Cc1ccc(OCC(O)Cn2c(NCCc3ccccc3)nc3c2c(=O)[nH]c(=O)n3C)cc1 (stereo not drawn) | 1.64%
35 | CC1CCCC(C)N1CCNC(=O)C1CCN(S(=O)(=O)N2CCCCC2)CC1 (stereo not drawn) | -0.147%
36 | Cc1nc2ncnn2c(N2CCC(C(=O)NCC3CCCO3)CC2)c1Cc1ccccc1 (stereo not drawn) | 19.2%
37 | COc1ccc(NC(=O)Nc2ccc(N3CCCC3=O)cc2)cc1OC | -16.1%
38 | CC(NC(=O)NC12CC3CC(CC(C3)C1)C2)C1CCCO1 (stereo not drawn) | 8.29%
39 | COc1ccc(N2CCN(C(=O)CSc3ccccc3)CC2)cc1 | -34.1%
40 | COC(=O)c1cccc(NC(=O)CN2CCN(Cc3ccccc3)CC2)c1 | 14.9%
41 | O=C(Nc1ccc(-c2nc3ncccc3o2)cc1)c1ccc(Br)o1 | -98.2%
42 | COc1ccc(S(=O)(=O)Nc2ccc(Cl)cn2)c(C)c1C | 1.09%
43 | COc1cccc(NC(=O)N2CCCC2C(=O)Nc2ccc3c(c2)OCO3)c1 (stereo not drawn) | 18.8%
